Results published in PubChem BioAssay (Tox21).
Results filed as inconclusive are left out. Active and inactive are the calls of the source. Unless noted, calls follow the shape of the dose curve; as a rule, active = well fitted curve in the direction sought with a large enough effect in the repeat runs; inconclusive = weak or mixed curves; inactive = no such curve, though single readings can be large; an effect the other way counts as inactive or inconclusive.

Columns and labels:
[1] = target: Acetylcholinesterase (Homo sapiens) (UniProt P22303); test: Acetylcholinesterase (AChE) small molecule antagonists: enzyme-based qHTS assay with human liver microsomes (AID 1347399; calls by dose curve; also: nearly all actives have a fitted effect of over 60% in size); conditions: Potency: qHTS inhibition; outcome: qHTS inhibition
Sequence of Acetylcholinesterase (Homo sapiens) (P22303 whole entry, looked up): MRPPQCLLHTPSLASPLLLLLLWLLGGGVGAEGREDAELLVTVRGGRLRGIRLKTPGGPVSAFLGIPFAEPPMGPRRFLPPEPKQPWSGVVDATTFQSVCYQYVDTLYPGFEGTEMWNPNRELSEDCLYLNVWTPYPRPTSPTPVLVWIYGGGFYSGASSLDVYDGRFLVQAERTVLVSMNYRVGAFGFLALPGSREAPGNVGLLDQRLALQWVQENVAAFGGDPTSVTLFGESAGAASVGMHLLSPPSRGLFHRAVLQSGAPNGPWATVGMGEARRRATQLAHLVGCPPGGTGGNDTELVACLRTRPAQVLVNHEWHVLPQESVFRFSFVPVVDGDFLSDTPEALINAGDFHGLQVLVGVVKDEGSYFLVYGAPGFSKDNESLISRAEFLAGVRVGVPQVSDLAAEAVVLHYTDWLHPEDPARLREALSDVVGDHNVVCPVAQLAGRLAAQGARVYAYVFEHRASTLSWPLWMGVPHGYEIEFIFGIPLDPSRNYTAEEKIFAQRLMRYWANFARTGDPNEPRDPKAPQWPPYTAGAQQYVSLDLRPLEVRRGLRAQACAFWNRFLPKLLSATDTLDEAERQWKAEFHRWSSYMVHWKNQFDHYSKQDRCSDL
Outline: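 Recombinant human AChE (50 mU/mL in the enzyme mix) and human liver microsomes (0.25 mg/mL final) were preincubated with compound and NADPH (0.25 mg/mL final) for 30 min at 37 C. Acetylthiocholine/DTNB was then added; thiocholine was read colorimetrically after 10 min at room temperature.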

[2] = qHTS assay for small molecules that induce genotoxicity in human embryonic kidney cells expressing luciferase-tagged ATAD5 (AID 651632); also: nearly all actives have a fitted effect of over 15% in size
Outline: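 Luminescence read-out: after 16 hr compound exposure at 37C, ATAD5-luciferase HEK293T cells received Amplite, 30 min RT, then CCD imaging. A rise in signal marks genotoxic stress.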

[3] = qHTS assay for small molecule agonists of the p53 signaling pathway - cell viability (AID 651633; calls by dose curve; also: series mostly up to about 83 µM; nearly all actives have a fitted effect of over 30% in size)
Outline: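 p53RE-bla cells were treated with compound for 16 hours at 37 C. Cytotoxicity was then measured as CellTiter-Glo luminescence after 30 min at room temperature.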

[4] = qHTS assay for small molecules that induce genotoxicity in human embryonic kidney cells expressing luciferase-tagged ATAD5 - cell viability (AID 651634; calls by dose curve; also: nearly all actives have a fitted effect of over 25% in size)
Outline: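 HEK293T ATAD5-luc cells, 2,000/well; compound 15.5 hr, 37C/5% CO2; CellTiter-Fluor 30 min, 37C; fluorescence read.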

[5] = qHTS assay for small molecule disruptors of the mitochondrial membrane potential - cell viability (AID 720634; calls by dose curve;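 also: human HepG2 liver cancer cells; series mostly up to about 83 µM; nearly all actives have a fitted effect of over 20% in size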)
Outline: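 Luminescence from CellTiter-Glo (ATP content) gave viability in HepG2 cells, read in the same wells as the MMP dye assay after 1 hr compound exposure at 37 C.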

[6] = qHTS assay for small molecule disruptors of the mitochondrial membrane potential (AID 720635)
Outline: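 HepG2 cells exposed to compound 1 hr at 37C, then Mito-MPS dye 30 min. Ratio read of aggregate (540/590 nm) versus monomer (490/535 nm) fluorescence.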

[7] = qHTS assay to test for compound auto fluorescence at 590 nm (red) in HepG2 cells (AID 720674)
Outline: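 HepG2 cells, 2,000 per well in MEM with 10% FBS, attached overnight at 37 C, then got 23 nL compound or DMSO. After 1 hr at 37 C, 5% CO2, red fluorescence was read at 540/590 nm against Rose Bengal sodium as reference.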

[8] = qHTS assay to test for compound auto fluorescence at 535 nm (green) in HepG2 cells (AID 720675)
[9] = qHTS assay to test for compound auto fluorescence at 460 nm (blue) in HEK293 cells (AID 720678)
Outline: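 HEK293 cells (2,000/well, medium with 10% dialyzed FBS) attached 4-5 hr, then exposed to compound overnight at 37C, 5% CO2. Blue fluorescence read at 405/460 nm, with triamterene as reference fluorophore.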

[10] = qHTS assay to test for compound auto fluorescence at 590 nm (red) in HEK293 cells (AID 720679)
Outline: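 HEK293 cells (2,000/well, 10% dialyzed FBS) attached 4-5 hr, then dosed with compound or DMSO and incubated overnight at 37C, 5% CO2. Red fluorescence read at 540/590 nm, Rose Bengal sodium as reference fluorophore.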

[11] = qHTS assay to test for compound auto fluorescence at 535 nm (green) in HEK293 cells (AID 720680)
[12] = qHTS assay to test for compound auto fluorescence at 535 nm (green) in HEK293 cell free culture (AID 720682)
Outline: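 Compounds were pin-transferred into cell-free DMEM with 10% FBS, and green fluorescence was read at excitation 485 nm and emission 535 nm. Intensities were expressed as fluorescein-equivalent values.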

[13] = qHTS assay to test for compound auto fluorescence at 590 nm (red) in HEK293 cell free culture (AID 720683)
Outline: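 Cell-free wells of DMEM with 10% FBS received compound, and intrinsic fluorescence was read at excitation/emission 540/590 nm. Values expressed as equivalence to Rose Bengal sodium.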

[14] = qHTS assay to test for compound auto fluorescence at 590 nm (red) in HepG2 cell free culture (AID 720684)
Outline: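 Rose Bengal sodium served as the reference for red signal. Test compounds were dispensed into serum-containing MEM (10% FBS) without cells, and plates were read at 540/590 nm.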

[15] = qHTS assay to test for compound auto fluorescence at 460 nm (blue) in HepG2 cell free culture (AID 720685)
Outline: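 Cell-free plates of MEM plus 10% FBS received 23 nL compound or DMSO vehicle; blue-channel (405/460 nm) intensity scored against triamterene as reference fluorophore.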

[16] = qHTS assay to test for compound auto fluorescence at 535 nm (green) in HepG2 cell free culture (AID 720686)
[17] = qHTS assay to test for compound auto fluorescence at 460 nm (blue) in HepG2 cells (AID 720687)
Outline: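 HepG2 cells in MEM with 10% FBS, attached overnight at 37 C, were exposed to compound or DMSO for 1 hr at 37 C, 5% CO2. Blue fluorescence was read at 405/460 nm, with triamterene as reference fluorophore.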

[18] = target: Glucocorticoid receptor (Homo sapiens) (UniProt P04150); test: qHTS assay to identify small molecule agonists of the glucocorticoid receptor (GR) signaling pathway (AID 720691; active = well fitted activation curve with a large enough effect in the signal ratio in the repeat runs, not every such curve was filed as active; the % refers to the signal ratio)
Sequence of Glucocorticoid receptor (Homo sapiens) (P04150 whole entry, looked up): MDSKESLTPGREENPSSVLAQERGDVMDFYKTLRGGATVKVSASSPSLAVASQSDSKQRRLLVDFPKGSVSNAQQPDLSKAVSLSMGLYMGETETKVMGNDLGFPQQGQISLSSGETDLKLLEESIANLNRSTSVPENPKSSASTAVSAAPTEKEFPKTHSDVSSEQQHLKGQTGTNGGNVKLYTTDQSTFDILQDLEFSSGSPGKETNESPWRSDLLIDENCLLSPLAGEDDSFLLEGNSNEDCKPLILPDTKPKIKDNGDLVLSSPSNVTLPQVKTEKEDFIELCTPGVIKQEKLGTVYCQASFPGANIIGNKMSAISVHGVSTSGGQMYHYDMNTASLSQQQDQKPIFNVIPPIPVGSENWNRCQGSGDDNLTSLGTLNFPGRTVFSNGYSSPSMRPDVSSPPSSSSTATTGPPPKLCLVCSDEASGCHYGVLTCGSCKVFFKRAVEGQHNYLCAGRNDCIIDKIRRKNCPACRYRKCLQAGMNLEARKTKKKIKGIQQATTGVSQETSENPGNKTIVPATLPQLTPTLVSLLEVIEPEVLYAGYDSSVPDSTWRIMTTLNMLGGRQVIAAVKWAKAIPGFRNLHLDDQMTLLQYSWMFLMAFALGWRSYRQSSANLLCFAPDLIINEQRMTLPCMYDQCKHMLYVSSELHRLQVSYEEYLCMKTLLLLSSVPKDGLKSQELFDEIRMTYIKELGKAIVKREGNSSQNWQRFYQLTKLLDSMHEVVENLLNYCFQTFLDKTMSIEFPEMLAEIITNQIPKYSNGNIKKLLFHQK
Outline: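 HeLa GR-bla reporter line; cells pre-incubated 4 h, compound in DMSO 18 h at 37 C; LiveBLAzer B/G FRET substrate 2 h RT; fluorescence intensity read-out.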

[19] = qHTS assay to identify small molecule antagonists of the glucocorticoid receptor (GR) signaling pathway - cell viability counter screen (AID 720693); also: nearly all actives have a fitted effect of over 55% in size
[20] = qHTS assay to identify small molecule antagonists of the androgen receptor (AR) signaling pathway using the MDA cell line - cell viability counter screen (AID 743041; also: nearly all actives have a fitted effect of over 45% in size)
Outline: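 Cytotoxicity counter screen: MDA-kb2 AR-luc cells, compound + R1881, 16 h, 37C, 0% CO2; CellTiter-Fluor added at 15.5 h, fluorescence read after 30 min.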

[21] = qHTS assay to identify small molecule antagonists of the thyroid receptor (TR) signaling pathway - cell viability counter screen (AID 743064); also: nearly all actives have a fitted effect of over 50% in size
Outline: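 In-well cytotoxicity read by CellTiter-Fluor (30 min, 37 C) following 23.5 h exposure of GH3 cells bearing a TRE-luciferase sensor. Compounds were added alongside 1 nM (final) T3 to drive TR transactivation.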

[22] = qHTS assay to identify small molecule antagonists of the thyroid receptor (TR) signaling pathway (AID 743065); also: series mostly up to about 70 µM; nearly all actives have a fitted effect of over 55% in size
Outline: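 GH3.TRE-Luc rat pituitary cells (two TREs driving luciferase) were dosed with compound, then stimulated with 1 nM T3 (final) for 23.5 h at 37 C. ONE-Glo luminescence was the read-out, with CellTiter-Fluor fluorescence as the cytotoxicity counter-screen.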

[23] = system: thyroid hormone receptor (rat, GH3 cells); test: qHTS assay to identify small molecule agonists of the thyroid receptor (TR) signaling pathway (AID 743066; calls by dose curve)
[24] = qHTS assay to identify small molecule antagonists of the estrogen receptor alpha (ER-alpha) signaling pathway using the BG1 cell line - cell viability counter screen (AID 743081);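 also: compound given together with 17beta-estradiol as the ER stimulus; series mostly up to about 70 µM; nearly all actives have a fitted effect of over 45% in size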
[25] = target: Aromatase (Homo sapiens) (UniProt P11511); test: qHTS assay to identify aromatase inhibitors (AID 743083); also: series mostly up to about 70 µM; nearly all actives have a fitted effect of over 55% in size
Sequence of Aromatase (Homo sapiens) (P11511 whole entry, looked up): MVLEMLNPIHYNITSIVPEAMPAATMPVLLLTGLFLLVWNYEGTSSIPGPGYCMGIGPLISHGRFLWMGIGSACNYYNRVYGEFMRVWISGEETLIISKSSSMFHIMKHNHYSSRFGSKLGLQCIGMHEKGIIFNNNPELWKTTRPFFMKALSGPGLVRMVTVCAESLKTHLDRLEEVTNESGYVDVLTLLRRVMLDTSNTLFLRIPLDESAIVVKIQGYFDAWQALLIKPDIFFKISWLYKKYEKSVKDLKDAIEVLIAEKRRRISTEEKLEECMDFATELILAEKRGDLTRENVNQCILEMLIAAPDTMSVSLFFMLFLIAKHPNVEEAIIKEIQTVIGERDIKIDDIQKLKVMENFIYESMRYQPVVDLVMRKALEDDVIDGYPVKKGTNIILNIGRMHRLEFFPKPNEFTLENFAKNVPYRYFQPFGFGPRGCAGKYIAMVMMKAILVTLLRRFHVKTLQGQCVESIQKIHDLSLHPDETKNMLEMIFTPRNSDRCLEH

[26] = qHTS assay to identify aromatase inhibitors - cell viability counter screen (AID 743084);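 also: cells stimulated with testosterone during compound exposure; nearly all actives have a fitted effect of over 55% in size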
[27] = qHTS assay to identify small molecule that activate the aryl hydrocarbon receptor (AhR) signaling pathway - cell viability counter screen (AID 743086);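 also: HepG2 liver cells carrying the AhR DRE luciferase reporter; series mostly up to about 70 µM; nearly all actives have a fitted effect of over 45% in size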
Outline: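 HepG2-AhR-luc (HG2L7.5c1) cells, 4000/well, treated 24 h at 37 C with compound; viability measured as CellTiter-Fluor fluorescence after 30 min in the same wells as the luciferase read.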

[28] = target: Peroxisome proliferator-activated receptor gamma (Homo sapiens) (UniProt P37231); test: qHTS assay to identify small molecule agonists of the peroxisome proliferator-activated receptor gamma (PPARg) signaling pathway (AID 743094; active = well fitted activation curve with a large enough effect in the signal ratio in the repeat runs, not every such curve was filed as active; the % refers to the signal ratio)
Sequence of Peroxisome proliferator-activated receptor gamma (Homo sapiens) (P37231 whole entry, looked up): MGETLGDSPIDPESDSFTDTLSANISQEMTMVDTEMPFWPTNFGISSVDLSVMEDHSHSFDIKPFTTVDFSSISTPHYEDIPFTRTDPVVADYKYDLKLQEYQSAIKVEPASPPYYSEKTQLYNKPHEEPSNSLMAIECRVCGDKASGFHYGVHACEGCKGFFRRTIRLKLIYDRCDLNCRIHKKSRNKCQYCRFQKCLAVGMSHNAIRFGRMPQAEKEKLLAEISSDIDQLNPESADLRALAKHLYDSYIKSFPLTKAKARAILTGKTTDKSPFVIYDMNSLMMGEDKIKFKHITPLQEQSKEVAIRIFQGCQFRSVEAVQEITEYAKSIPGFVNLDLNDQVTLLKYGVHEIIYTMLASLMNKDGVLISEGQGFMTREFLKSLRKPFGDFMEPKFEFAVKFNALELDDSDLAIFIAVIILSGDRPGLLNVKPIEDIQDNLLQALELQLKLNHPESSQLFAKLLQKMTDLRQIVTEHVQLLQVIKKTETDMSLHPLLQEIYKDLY
Outline: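 HEK293H PPARg-bla cells, 5 h settle at 37C/5% CO2; compound (DMSO) 17 h, 37C; B/G FRET substrate 1 h RT; fluorescence intensity read-out. qHTS format.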

[29] = qHTS assay for small molecule agonists of the p53 signaling pathway (AID 651631; calls by dose curve; also: nearly all actives have a fitted effect of over 15% in size)
Outline: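 Readout was fluorescence from the LiveBLAzer FRET substrate, applied for 2 h at room temperature after 16 h compound exposure at 37 °C. Cells were the p53RE-bla HCT-116 line, with beta-lactamase driven by p53 response elements.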

[30] = target: Glucocorticoid receptor (Homo sapiens) (UniProt P04150); test: qHTS assay to identify small molecule antagonists of the glucocorticoid receptor (GR) signaling pathway (AID 720692; active = well fitted inhibition curve with a large enough effect in the signal ratio in the repeat runs, not every such curve was filed as active; the % refers to the signal ratio)
Outline: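 Read-out: beta-lactamase FRET substrate fluorescence, 2 h at room temperature, in HeLa cells stably carrying a GRE-driven bla reporter. Compounds were co-incubated with 5 nM dexamethasone agonist (final) for 18 h at 37 C.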

[31] = qHTS assay for identifying genotoxic compounds that show differential cytotoxicity against isogenic chicken DT40 cell lines with known DNA damage response pathways - wild type cell line (AID 743012); also: nearly all actives have a fitted effect of over 60% in size
Outline: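 CellTiter-Glo luminescence readout of viability in wild type DT40 cells after 40 h compound exposure at 37 C/5% CO2; 300 cells/well; reagent incubated 30 min at room temperature before reading.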

[32] = qHTS assay for identifying genotoxic compounds that show differential cytotoxicity against isogenic chicken DT40 cell lines with known DNA damage response pathways - Rev3 mutant cell line (AID 743014); also: nearly all actives have a fitted effect of over 55% in size
[33] = qHTS assay for identifying genotoxic compounds that show differential cytotoxicity against isogenic chicken DT40 cell lines with known DNA damage response pathways - Rad54/Ku70 mutant cell line (AID 743015); also: nearly all actives have a fitted effect of over 60% in size
[34] = target: Androgen receptor (Homo sapiens) (UniProt P10275); test: qHTS assay to identify small molecule antagonists of the androgen receptor (AR) signaling pathway (AID 743035; active = well fitted inhibition curve with a large enough effect in the signal ratio in the repeat runs, not every such curve was filed as active; the % refers to the signal ratio)
Sequence of Androgen receptor (Homo sapiens) (P10275 whole entry, looked up): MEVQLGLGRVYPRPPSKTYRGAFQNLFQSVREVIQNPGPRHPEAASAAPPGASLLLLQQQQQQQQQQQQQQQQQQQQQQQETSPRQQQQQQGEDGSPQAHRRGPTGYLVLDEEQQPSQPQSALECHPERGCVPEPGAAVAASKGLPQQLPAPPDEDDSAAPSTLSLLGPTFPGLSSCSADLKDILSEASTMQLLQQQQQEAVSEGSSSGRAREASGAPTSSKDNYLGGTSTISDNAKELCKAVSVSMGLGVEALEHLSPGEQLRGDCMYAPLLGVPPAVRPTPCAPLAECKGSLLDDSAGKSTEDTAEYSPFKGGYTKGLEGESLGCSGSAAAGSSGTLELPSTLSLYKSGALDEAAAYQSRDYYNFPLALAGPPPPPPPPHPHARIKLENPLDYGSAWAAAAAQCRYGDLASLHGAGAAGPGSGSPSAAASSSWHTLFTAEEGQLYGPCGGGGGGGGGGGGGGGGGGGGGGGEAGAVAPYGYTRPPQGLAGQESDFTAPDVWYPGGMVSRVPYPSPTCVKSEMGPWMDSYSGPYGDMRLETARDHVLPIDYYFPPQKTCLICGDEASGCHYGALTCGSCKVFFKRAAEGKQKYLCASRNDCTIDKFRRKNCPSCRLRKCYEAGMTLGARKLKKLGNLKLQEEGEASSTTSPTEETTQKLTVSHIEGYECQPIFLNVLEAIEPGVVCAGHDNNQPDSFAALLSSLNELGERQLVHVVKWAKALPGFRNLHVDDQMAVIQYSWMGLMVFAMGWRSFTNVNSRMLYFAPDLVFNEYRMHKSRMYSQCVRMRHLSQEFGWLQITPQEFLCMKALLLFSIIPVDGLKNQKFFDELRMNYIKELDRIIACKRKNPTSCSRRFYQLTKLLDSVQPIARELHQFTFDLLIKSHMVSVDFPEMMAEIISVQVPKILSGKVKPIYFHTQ
Outline: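 AR-bla HEK293 reporter cells; 4 h settle at 37C/5% CO2; compound + R1881 agonist, 16 h at 37C; LiveBLAzer B/G FRET substrate 2 h RT; fluorescence intensity read. qHTS format.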

[35] = target: Androgen receptor (Homo sapiens) (UniProt P10275); test: qHTS assay to identify small molecule agonists of the androgen receptor (AR) signaling pathway using the MDA cell line (AID 743040; also: nearly all actives have a fitted effect of over 20% in size)
Outline: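 Luciferase read-out, ONE-Glo, 30 min RT. Cells: MDA-kb2 AR-luc, MMTV promoter with AR and GR response elements. Compound exposure 16 h, 37C, 0% CO2, after 5 h pre-incubation. qHTS agonist mode.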

[36] = target: Androgen receptor (Homo sapiens) (UniProt P10275); test: qHTS assay to identify small molecule antagonists of the androgen receptor (AR) signaling pathway using the MDA cell line (AID 743042; also: nearly all actives have a fitted effect of over 55% in size)
Outline: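 MDA-kb2 breast carcinoma cells carrying MMTV-luciferase (AR/GR responsive) were co-treated with compounds and the agonist R1881 for 16 h at 37C. Inhibition read as ONE-Glo luminescence; CellTiter-Fluor fluorescence measured in parallel for cytotoxicity.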

[37] = target: Estrogen receptor (Homo sapiens) (UniProt P03372); test: qHTS assay to identify small molecule antagonists of the estrogen receptor alpha (ER-alpha) signaling pathway (AID 743069; active = well fitted curve in the direction sought with a large enough effect in the signal ratio in the repeat runs, not every such curve was filed as active; the % refers to the signal ratio)
Sequence of Estrogen receptor (Homo sapiens) (P03372 whole entry, looked up): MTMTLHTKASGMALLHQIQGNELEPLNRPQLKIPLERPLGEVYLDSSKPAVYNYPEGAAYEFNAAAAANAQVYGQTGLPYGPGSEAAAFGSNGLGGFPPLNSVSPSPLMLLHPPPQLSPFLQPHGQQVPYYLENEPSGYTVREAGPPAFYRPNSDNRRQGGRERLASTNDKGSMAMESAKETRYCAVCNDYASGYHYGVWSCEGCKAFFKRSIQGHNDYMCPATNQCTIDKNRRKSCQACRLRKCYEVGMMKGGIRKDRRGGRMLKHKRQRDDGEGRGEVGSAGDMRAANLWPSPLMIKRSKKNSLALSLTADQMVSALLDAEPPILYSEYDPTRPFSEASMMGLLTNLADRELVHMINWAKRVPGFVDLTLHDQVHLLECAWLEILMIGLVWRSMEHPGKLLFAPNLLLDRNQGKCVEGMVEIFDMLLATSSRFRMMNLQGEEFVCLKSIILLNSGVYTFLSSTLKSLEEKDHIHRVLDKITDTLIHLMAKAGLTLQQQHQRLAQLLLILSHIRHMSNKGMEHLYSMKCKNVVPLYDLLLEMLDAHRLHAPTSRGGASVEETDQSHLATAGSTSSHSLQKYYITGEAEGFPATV
Outline: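 Beta-lactamase FRET fluorescence is read after 2 hr at room temperature with LiveBLAzer B/G substrate. Before that, ER-alpha-bla HEK293 cells sit 4 hr after plating, then receive compound plus 17beta-estradiol and incubate 18 hr at 37C.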

[38] = qHTS assay to identify small molecule antagonists of the estrogen receptor alpha (ER-alpha) signaling pathway - cell viability counter screen (AID 743074; calls by dose curve;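 also: HEK293 cells carrying ER-alpha-UAS-bla reporter stimulated with 17beta-estradiol; nearly all actives have a fitted effect of over 45% in size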)
[39] = target: Estrogen receptor (Homo sapiens) (UniProt P03372); test: qHTS assay to identify small molecule agonists of the estrogen receptor alpha (ER-alpha) signaling pathway (AID 743075; calls by dose curve;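 also: HEK293 GripTite cells with ER-alpha and UAS-driven beta-lactamase reporter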)
[40] = target: Estrogen receptor (Homo sapiens) (UniProt P03372); test: qHTS assay to identify small molecule agonists of the estrogen receptor alpha (ER-alpha) signaling pathway using the BG1 cell line (AID 743079); also: nearly all actives have a fitted effect of over 20% in size
[41] = qHTS assay to identify small molecule antagonists of the estrogen receptor alpha (ER-alpha) signaling pathway using the BG1 cell line (AID 743080; calls by dose curve;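 also: BG1 cells stimulated with 17beta-estradiol alongside compound; series mostly up to about 70 µM; nearly all actives have a fitted effect of over 25% in size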)
Outline: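 BG1-Luc-4E2 cells (endogenous full-length ER-alpha, 4xERE luciferase) hormone-starved 5 days in charcoal-stripped FBS, plated 4,000/well for 24 h, then compound plus 17beta-estradiol for 21.5 h at 37 C; ONE-Glo luminescence read.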

Measured: Potency

C=CC(=O)OCCN(CC)CC
inactive: [1]

CN1CCN=C(c2ccccc2)c2cc(Cl)ccc21
inactive: [2] | [3] | [4] | [5] | [6] | [7] | [8] | [9] | [10] | [11] | [12] | [13] | [14] | [15] | [16] | [17] | [18] | [19] | [20] | [21] | [22] | [23] | [24] | [25] | [26] | [27] | [28]

CCN(CC)CCCC(C)Nc1c2ccc(Cl)cc2nc2ccc(OC)cc12 (centres undefined)
inactive: [1]

N=C1N=C(N)c2cc3ccccc3cc21
inactive: [1]

C1CCC(C(CC2CCCCN2)C2CCCCC2)CC1 (centres undefined)
inactive: [1]

CNC(C)[C@@H]1CC[C@@H](N)[C@@H](O[C@H]2[C@H](O)[C@@H](O[C@H]3OC[C@](C)(O)[C@H](NC)[C@H]3O)[C@H](N)C[C@@H]2N)O1 (some centres undefined)
inactive: [29] | [2] | [3] | [4] | [5] | [6] | [18] | [30] | [19] | [31] | [32] | [33] | [34] | [35] | [20] | [36] | [37] | [38] | [39] | [40] | [41] | [24] | [25] | [26] | [27] | [28]

Nc1ncnc2c1ncn2CCOCP(=O)(O)O
inactive: [29] | [25]
